{"source": "PubChem BioAssay AID493131", "about": "(Broad Institute, 2011)", "note": "The campaign covered roughly 340,000 compounds. About 3,300 (0.97%) were called active.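 The calls were made as follows: active = mean activation above about 17%, with every replicate also reaching it (limit read from the data, passing the limit was not always enough); inconclusive = only one of the two conditions met; inactive = the rest.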 This excerpt belongs to a sample that is enriched for actives."}
{"target": "Protein FosB (Mus musculus) (UniProt P13346)", "sequence (P13346 whole entry, looked up)": "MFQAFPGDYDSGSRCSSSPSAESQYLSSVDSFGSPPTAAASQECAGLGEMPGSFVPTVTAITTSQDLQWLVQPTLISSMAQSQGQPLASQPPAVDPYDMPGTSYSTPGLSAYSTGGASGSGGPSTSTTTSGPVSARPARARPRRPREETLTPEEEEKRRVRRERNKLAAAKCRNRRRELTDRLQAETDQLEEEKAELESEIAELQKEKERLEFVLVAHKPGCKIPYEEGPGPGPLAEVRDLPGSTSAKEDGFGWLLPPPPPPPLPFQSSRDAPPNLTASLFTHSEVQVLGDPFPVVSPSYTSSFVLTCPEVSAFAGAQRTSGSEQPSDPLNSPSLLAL", "test": "enhancers of mouse delta FosB DNA binding – biochemical, fluorescence polarization, TAMRA-CDK5 oligo, single point, primary screen (AID 493131);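 also: fluorescence polarization rise as delta FosB binds a TAMRA Cdk5 AP-1 oligo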", "conditions": "purified delta FosB, at 25 µM, stronger effect = higher value, percent of positive-control signal above neutral wells"}
{"smiles": "COc1ccc(C(=O)n2nc(C)c(Br)c2C)cc1OC", "activation": "3.74% (inactive)"}
{"smiles": "C=CCn1c(Oc2ccc(C(=O)OC)cc2)nc2c1c(=O)n(C)c(=O)n2C", "activation": "2.74% (inactive)"}
{"smiles": "CCOC(=O)Cc1csc(SCC(=O)NC(C)C23CC4CC(CC(C4)C2)C3)n1", "note": "(stereo unspecified)", "activation": "-21% (inactive)"}
{"smiles": "COC(=O)c1cccnc1NC(=S)NC(C)C", "activation": "-6.13% (inactive)"}
{"smiles": "Cc1ccc(S(=O)(=O)N2CCC(Oc3ccc(-n4cnnn4)cc3)CC2)cc1", "activation": "58.6% (active)"}
{"smiles": "Cc1cc(NC(=O)CSc2nc3cc(Cl)ccc3c(=O)n2Cc2ccco2)no1", "activation": "41.2% (active)"}
{"smiles": "COc1cccc(/C=N/NC(=O)c2[nH]nc3c2CCc2ccccc2-3)c1O", "activation": "76.1% (active)"}
{"smiles": "CC(NC(=O)c1cccc(S(=O)(=O)N2CCc3ccccc3C2)c1)c1ccco1", "note": "(stereo unspecified)", "activation": "7.07% (inactive)"}
{"smiles": "Cc1ccc2nc(NC(=O)C3CCN(S(=O)(=O)c4ccc5c(c4)oc(=O)n5C)CC3)sc2c1", "activation": "28.8% (active)"}
{"smiles": "CN(C(=O)COC(=O)c1ccc(Br)o1)c1c(N)n(Cc2ccccc2)c(=O)[nH]c1=O", "activation": "5.25% (inactive)"}
{"smiles": "C=CCNC(=O)/C=C/c1ccc(C(C)C)cc1", "activation": "-5.28% (inactive)"}
{"smiles": "O=c1c2ccccc2oc2nc3n(c(=O)c12)CCCS3", "activation": "-28.8% (inactive)"}
{"smiles": "CCOc1cc(NC(=O)c2ccccc2C(=O)O)c(OCC)cc1NC(=O)c1ccccc1F", "activation": "-3.46% (inactive)"}
{"smiles": "CCCC1C(=O)N2C(N(C)C)=Nc3ccc(C)cc3N2C1=O", "note": "(stereo unspecified)", "activation": "6.69% (inactive)"}
{"smiles": "COc1cc(C(=O)N2CCN(C/C=C/c3ccccc3)CC2)cc(OC)c1C", "activation": "-7.31% (inactive)"}
{"smiles": "CC(=NC1CCN(Cc2ccccc2)CC1)c1c(O)[nH]c(=O)[nH]c1=O", "activation": "6.14% (inactive)"}
{"smiles": "Cc1ccc(OCC(=O)NCCCNC(=O)c2cccnc2)cc1C", "activation": "2.57% (inactive)"}
{"smiles": "COc1ccc(C)cc1NC(=O)CSc1ccc(Cl)cc1", "activation": "-7.74% (inactive)"}
{"smiles": "COc1ccc(-n2cnnc2SCC(=O)Nc2cccc([N+](=O)[O-])c2)cc1", "activation": "9.7% (inactive)"}
{"smiles": "CC1C(=O)Nc2ccccc2N1C(=O)c1ccc(F)cc1F", "note": "(stereo unspecified)", "activation": "1.98% (inactive)"}
{"smiles": "CC(Sc1nc2cc(Cl)ccc2s1)C(=O)Nc1ccc2c(c1)OCO2", "note": "(stereo unspecified)", "activation": "-3.52% (inactive)"}
{"smiles": "C/C(=N\\N)c1c(-c2ccccc2)c2cc(Br)ccc2[nH]c1=O", "activation": "-5.15% (inactive)"}
{"smiles": "COc1cccc(C2CC(c3cccs3)=NN2C(=O)CSC2=NCCS2)c1OC", "note": "(stereo unspecified)", "activation": "-11.4% (inactive)"}
{"smiles": "Nc1nonc1-n1nnc(C(=O)N/N=C/C2CCCCC2)c1-c1ccccc1", "activation": "-11.3% (inactive)"}
{"smiles": "COc1ccc(OCCCC(=O)Nc2nnc(C3CCCO3)s2)cc1", "note": "(stereo unspecified)", "activation": "-9.89% (inactive)"}
{"smiles": "COc1cc(C(C)=O)ccc1OC(C)C(=O)Nc1ccc(S(=O)(=O)N2CCCC2)cc1", "note": "(stereo unspecified)", "activation": "-5.8% (inactive)"}
